Compound activity deposited in PubChem by several laboratories.
sPLA2-III inh = Blocks human group III sPLA2 activity; inhibition, % at 12.2 µM; 370,000 compounds, 0.56% hits; QFRET BODIPY PC-A2 liposome hydrolysis, fluorescence; AID 743126; Q9NZ20;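 active means inhibition above mean plus 3 SD of compounds lying within the high and low control bounds, cut at about 19% in these data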;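 further: 0% = median of test compound wells and 100% = no enzyme DMSO wells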
Target sequence (Q9NZ20 whole entry, looked up): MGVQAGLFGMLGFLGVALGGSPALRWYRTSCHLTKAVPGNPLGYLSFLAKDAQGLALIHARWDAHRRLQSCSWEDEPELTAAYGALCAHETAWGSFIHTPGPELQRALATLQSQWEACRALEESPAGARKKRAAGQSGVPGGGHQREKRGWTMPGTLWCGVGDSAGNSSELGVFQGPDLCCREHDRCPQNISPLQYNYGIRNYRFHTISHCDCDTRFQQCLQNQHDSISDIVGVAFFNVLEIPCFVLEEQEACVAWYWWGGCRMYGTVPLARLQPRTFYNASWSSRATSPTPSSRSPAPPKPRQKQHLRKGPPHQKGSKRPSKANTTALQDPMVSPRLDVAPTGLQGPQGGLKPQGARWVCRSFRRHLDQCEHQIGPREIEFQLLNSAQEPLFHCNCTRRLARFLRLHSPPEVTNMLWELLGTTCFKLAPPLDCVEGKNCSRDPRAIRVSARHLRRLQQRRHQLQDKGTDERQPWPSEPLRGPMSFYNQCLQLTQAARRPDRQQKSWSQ
Rtt109 Vps75 = inhibitors of Candida albicans Rtt109/Vps75 histone acetyltransferase; Q5AAJ8; purified Rtt109/Vps75, ThioGlo CoA-SH fluorescence, 4 h; inhibition, % at 34.9 µM; 330,000 compounds, 0.16% hits;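 active means inhibition of at least 50% in every replicate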
ABHD5 PLIN5 PPI = ABHD5-PLIN5 protein interaction inhibition. Q00G26+Q8WTS1. Split G. princeps luciferase complementation, luminescence, 4 h. inhibition, % at 4 µM. 360,000 compounds, 0.78% hits. AID 602281;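 active means inhibition above the mean inhibition across every tested compound plus 3 SD, cut at about 22% in these data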;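 further: 0% = DMSO only wells and the 100% control is not disclosed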
DAGLB inh = diacylglycerol lipase beta (human) inhibition | Q8NCG7 | HEK293T DAGLB membrane lysate, EnzChek fluorogenic substrate | inhibition, % at 5.17 µM | 340,000 compounds, 0.059% hits | AID 504411; in the data active means inhibition above about 34%;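 further: 0% = enzyme with vehicle and 100% = wells lacking enzyme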
Myeloid diff 2 = compounds promoting myeloid differentiation. ER-HoxA9 myeloid progenitors, lysozyme-GFP differentiation, flow cytometry. calls only at 10 µM. AID 624256. 360,000 compounds, 1% hits;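 active means normalized GFP-positive differentiation at or above the plate's own cutoff, the solvent-only control mean plus 3 SD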;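 further: cells exposed to compound for four days before flow analysis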
H9c2 protect = protects H9c2 cardiomyocytes from peroxide injury; H2O2 injury protection, ATPLite, 2 h; protection from H2O2 cell death, % at 20 µM; 360,000 compounds, 0.63% hits;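 active means compounds giving at least 50% protection of heart cells from peroxide-induced death in the single-dose screen, raw or plate-pattern-corrected value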;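 further: 0% = DMSO wells with peroxide and 100% = DMSO wells without peroxide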
* marks the source's active call; other numbers are inactive results. An excerpt weighted towards active compounds, which were near 2.9% of everything screened.

Results for CN1C(=O)/C(=C/c2cn(CC(=O)NCc3ccco3)c3ccccc23)NC1=S ?
sPLA2-III inh: -2

How did N#CC(c1ccc(Cl)nn1)c1c(F)cccc1Cl (centres undefined) do in these assays?
sPLA2-III inh: 11; Rtt109 Vps75: 0; ABHD5 PLIN5 PPI: 3; DAGLB inh: -1; Myeloid diff 2: inactive; H9c2 protect: -6

How did CCn1nc(C(=O)OCC(=O)NCC(C)C)c2ccccc2c1=O do in these assays?
sPLA2-III inh: 1; Rtt109 Vps75: 0; ABHD5 PLIN5 PPI: 0; DAGLB inh: 1; Myeloid diff 2: inactive; H9c2 protect: 7

Results for Cc1cccc(NC(=O)Cn2nnc(-c3cccs3)n2)c1C ?
sPLA2-III inh: -3; Rtt109 Vps75: 3; ABHD5 PLIN5 PPI: 8; DAGLB inh: -2; Myeloid diff 2: active; H9c2 protect: -15

What do the screens show for `COc1cccc(OCCNC(=O)c2ccc(C)cc2)c1`?
sPLA2-III inh: -5; ABHD5 PLIN5 PPI: -6; DAGLB inh: -4; Myeloid diff 2: active; H9c2 protect: -2

What do the screens show for `CCc1ccc(NC(=O)CSc2ccc(-c3ccccn3)nn2)cc1`?
sPLA2-III inh: -2; Rtt109 Vps75: 4; ABHD5 PLIN5 PPI: 4; DAGLB inh: -6; Myeloid diff 2: inactive; H9c2 protect: 50*

Results for Cn1c(N)c(C(=O)CSc2n[nH]c(N)n2)c(=O)n(C)c1=O ?
sPLA2-III inh: 8; Rtt109 Vps75: 3; ABHD5 PLIN5 PPI: 3; DAGLB inh: 3; Myeloid diff 2: inactive; H9c2 protect: 3

What do the screens show for `CN(C)CCCN(C(=O)CCc1ccccc1)c1nc2c(F)cccc2s1`?
sPLA2-III inh: -22; Rtt109 Vps75: 10; ABHD5 PLIN5 PPI: 18; DAGLB inh: -4; Myeloid diff 2: inactive; H9c2 protect: 24

How did Cc1cc(C(=O)NNC(=S)NCc2ccco2)n(C)n1 do in these assays?
sPLA2-III inh: 8; Rtt109 Vps75: -5; ABHD5 PLIN5 PPI: -2; DAGLB inh: -1; Myeloid diff 2: inactive; H9c2 protect: 3

How did CCOC(=O)CN1C(=O)C(=O)N(Cc2c(C)cc(C)cc2C)C1=O do in these assays?
sPLA2-III inh: 4; ABHD5 PLIN5 PPI: -10; DAGLB inh: 0; Myeloid diff 2: active; H9c2 protect: 0

Results for N=c1c(-c2nc3ccccc3[nH]2)cc(C(=O)c2cccs2)nn1-c1ccccc1 ?
Rtt109 Vps75: -6; ABHD5 PLIN5 PPI: 3; DAGLB inh: 1; Myeloid diff 2: inactive; H9c2 protect: -12

How did CCOc1ccc(-n2c(N)c(C(=O)NCc3ccco3)c3nc4ccccc4nc32)cc1 do in these assays?
Rtt109 Vps75: -9; ABHD5 PLIN5 PPI: 33*; DAGLB inh: 5; Myeloid diff 2: inconclusive; H9c2 protect: 30

Results for Cc1cc(C(=O)O)ccc1N=Cc1c(O)ccc2ccccc12 ?
sPLA2-III inh: -1; Rtt109 Vps75: -3; ABHD5 PLIN5 PPI: 6; DAGLB inh: 3; Myeloid diff 2: inactive; H9c2 protect: 7

What do the screens show for `CC(=O)c1sc2nc(-c3cccs3)cc(C(F)(F)F)c2c1N`?
sPLA2-III inh: 2; Rtt109 Vps75: -7; ABHD5 PLIN5 PPI: -16; DAGLB inh: -23; Myeloid diff 2: active; H9c2 protect: 2

How did c1ccc(-n2cnnc2SCc2nc3ccccc3s2)cc1 do in these assays?
sPLA2-III inh: -6; Rtt109 Vps75: 2; ABHD5 PLIN5 PPI: -4; DAGLB inh: 1; Myeloid diff 2: active; H9c2 protect: -3

How did CCOc1ccc(C(=O)N2CCCC2C(=O)O)cc1 (centres undefined) do in these assays?
sPLA2-III inh: 1; Rtt109 Vps75: 1; ABHD5 PLIN5 PPI: -1; DAGLB inh: 2; Myeloid diff 2: active; H9c2 protect: -5

What do the screens show for `COc1ccc(-c2csc(C(NC(C)=O)c3ccc(F)c(F)c3)n2)cn1` (centres undefined)?
sPLA2-III inh: -4; ABHD5 PLIN5 PPI: 4; Myeloid diff 2: inactive; H9c2 protect: -5
